# Test results published in the supplement of paper PMC12339681.
# Where a name gives a salt, the structure may show the parent alone.
# System: PBMC-derived induced microglia-like cells (piMGLC)
# Experiment: synaptosome phagocytic index relative to DMSO control (fraction of DMSO); higher = more phagocytosis
# Details: concentration: 10 uM (2 uM for compounds listed in Table S2); pretreatment time: 24 h; assay time: 3 h
# Procedure: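 PBMC-derived induced microglia-like cells (piMGLCs) in 96-well plates were pretreated for 24 h with CNS-penetrant library compounds (MedChemExpress HY-L028), mostly at 10 uM; Table S2 lists 9 compounds at 2 uM. pHrodo-Red-labelled human iPSC-neuron synaptosomes (3 ug/well) were then added for 3 h, and cells were fixed and imaged by confocal microscopy. Phagocytic index (synaptosome area / cell count, CellProfiler) is a mean over 3 replicate wells on different plates, normalized to the DMSO control. Compounds leaving <10% of DMSO cell count were marked toxic and given no value.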
row,SMILES,synaptosome phagocytic index
1,COc1ccc(C=C2CCCN=C2c2cccnc2)c(OC)c1 [GTS-21_(dihydrochloride)],0.922
2,Clc1ccc(N2CCN(Cc3c[nH]c4ncccc34)CC2)cc1,0.89
3,CC(C)(NC(=O)O[C@@H]1CN2CCC1CC2)c1csc(-c2ccc(F)cc2)n1 [Ibiglustat],1.26
4,N[C@@H]1C[C@H]1c1ccccc1 [Tranylcypromine_(hemisulfate)],0.949
5,CCN(C)C(=O)Oc1cccc([C@H](C)N(C)C)c1 [Rivastigmine_(tartrate)],1.02
6,CN1CCc2ccccc2C1CNC(=O)c1ccc(Cl)c(Cl)c1 (stereo unspecified),0.901
7,C=C(C)[C@H]1CN[C@H](C(=O)O)[C@H]1CC(=O)O [Kainic_acid],0.701
8,FC(F)(F)c1ccc(N2CCNCC2)nc1Cl,1.17
9,COc1ccc(C(CN(C)C)C2(O)CCCCC2)cc1 (stereo unspecified) [Venlafaxine_(hydrochloride)],1.02
10,Cn1c(CCCC(=O)O)nc2cc(N(CCCl)CCCl)ccc21 [Bendamustine_(hydrochloride)],0.95
11,CN(C)C(=O)Oc1ccc[n+](C)c1 [Pyridostigmine_(bromide)],0.814
12,COc1cc2c(cc1OC)C1CC(=O)C(CC(C)C)CN1CC2 (stereo unspecified) [Tetrabenazine],0.906
13,CN(C)c1cc2c(cc1Sc1nc3c(N)nccc3n1CCNCC(C)(C)C)OCO2 [Debio_0932],0.767
14,CCC(=O)O[C@H]1CC[C@H]2[C@@H]3CCC4=CC(=O)CC[C@]4(C)[C@H]3CC[C@]12C [Testosterone_propionate],0.807
15,NCC(CC(=O)O)c1ccc(Cl)cc1 (stereo unspecified) [Baclofen],0.783
16,COc1ccc(OC)c(C(=O)N[C@@H]2CN3CCC2CC3)c1,0.646
17,CCOC(=O)c1cncn1[C@H](C)c1ccccc1 [Etomidate_(hydrochloride)],0.749
18,O=C(NO)c1cnc(NC2(c3ccccc3)CCC(F)(F)CC2)nc1,0.867

row,SMILES,synaptosome phagocytic index
1,Cn1cc(C2=C(c3cn(C4CCN(Cc5ccccn5)CC4)c4ccccc34)C(=O)NC2=O)c2ccccc21 [Enzastaurin],0.997
2,CN1Cc2cc(Cl)ccc2-n2c(nnc2[C@H]2CC[C@H](Oc3ccccn3)CC2)C1 [Balovaptan],1.09
3,CCOC(=O)c1cncn1[C@H](C)c1ccccc1 [Etomidate],0.926
4,COc1cccc(NCC(F)Cn2c3ccc(Br)cc3c3cc(Br)ccc32)c1 (stereo unspecified),0.0819
5,CN1C[C@H](C(=O)N[C@]2(C)O[C@@]3(O)[C@@H]4CCCN4C(=O)[C@H](Cc4ccccc4)N3C2=O)C[C@@H]2c3cccc4[nH]cc(c34)C[C@H]21 [Dihydroergotamine_(mesylate)],0.976
6,CC(C)(NC(=O)O[C@@H]1CN2CCC1CC2)c1csc(-c2ccc(F)cc2)n1 [Ibiglustat_(L-Malic_acid)],1.05
7,CCN(CCCl)Cc1ccccc1Br [DSP-4_(hydrochloride)],1.15
8,CC[C@@H](C(N)=O)N1CCCC1=O [Levetiracetam],0.711
9,O=S(=O)(CC1CS1)c1ccc(Oc2ccccc2)cc1 (stereo unspecified),0.514
10,CNCC/C=C/c1cccnc1 [Rivanicline_hemioxalate],0.922
11,CCN(C)C(=O)Oc1cccc([C@H](C)N(C)C)c1 [Rivastigmine],1.03
12,NCC1(CC(=O)O)CCCCC1 [Gabapentin],0.686
13,NCCc1c[nH]c2ccc(O)cc12 [Serotonin_hydrochloride],0.812
14,C/C(=C\c1csc(C)n1)[C@@H]1C[C@@H]2O[C@]2(C)CCC[C@H](C)[C@H](O)[C@@H](C)C(=O)C(C)(C)[C@@H](O)CC(=O)O1 [Epothilone_B],0.842
15,C1=CC[C@@H](c2cccnc2)NC1 [Anatabine_(dicitrate)],0.984
16,CNC(=O)ON(C(C)=O)C(=O)NC [Caracemide],0.78
17,Cc1cccc([C@H](C)c2c[nH]cn2)c1C [Dexmedetomidine_(hydrochloride)],0.931
18,Cc1sc2c(c1C)C(c1ccc(Cl)cc1)=N[C@@H](CC(=O)OC(C)(C)C)c1nnc(C)n1-2,0.3
